# IDH1 R132H inh – human IDH1 R132H inhibition; O75874; IDH1-R132H enzyme, NADPH consumption, diaphorase/resazurin fluorescence; Potency, µM (highest dose often 76.6 µM), inactives show at the top dose activity change, negative = inhibition, actives largely listed as inhibitors; actives 0.093% (n = 390,000); AID 602179; also: potency is read from the fitted curve at half-maximal effect; % is scaled to controls: 0 for no effect and ±100 for the full control effect; nearly all actives have a fitted effect of over 65% in size
# Target sequence (O75874 whole entry R132H, stated change not applied): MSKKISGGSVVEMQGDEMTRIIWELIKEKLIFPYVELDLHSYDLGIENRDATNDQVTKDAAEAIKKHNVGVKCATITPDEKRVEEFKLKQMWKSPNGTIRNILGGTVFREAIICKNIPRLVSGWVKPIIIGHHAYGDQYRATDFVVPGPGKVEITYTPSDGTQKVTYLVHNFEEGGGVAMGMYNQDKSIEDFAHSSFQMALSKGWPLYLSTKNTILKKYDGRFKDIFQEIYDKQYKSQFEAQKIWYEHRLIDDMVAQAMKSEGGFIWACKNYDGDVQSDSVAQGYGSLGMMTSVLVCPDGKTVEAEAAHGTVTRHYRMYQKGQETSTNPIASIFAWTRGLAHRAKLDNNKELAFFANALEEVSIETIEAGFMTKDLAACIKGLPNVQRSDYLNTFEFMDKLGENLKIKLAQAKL
#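 IDH1-R132H (0.5 ug/mL) preincubated 30 min with compound, then NADPH (0.016 mM) and alpha-KG (2 mM) added; 80 min at RT, pH 7.5. Remaining NADPH coupled via diaphorase/resazurin to fluorescence (540/590 nm); concentration-response curves normalized to no-enzyme control.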
# KCNH2 3.1 inh – blocks the human KCNH2 3.1 channel isoform. actives 0.95% (n = 340,000). U2OS KCNH2 3.1, thallium flux FluxOr; stronger effect = lower value. AID 720553. activity change, % (tested at about 1.8 µM);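 active = maximum activity change below -70%; inconclusive = maximum activity change from -70% to -50%; inactive = maximum activity change above -50%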;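 also: thallium influx rate constant from kinetic fluorescence after stimulation buffer; % is scaled to controls: 0 for no effect and ±100 for the full control effect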
#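 FluxOr-based Tl+ influx in U2OS cells transduced with KCNH2 3.1 virus; rate constants normalized to DMSO controls.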
# hERG WT inh – KCNH2 (human, wildtype) channel inhibition. U2OS, BacMam KCNH2, thallium flux FluxOr; stronger effect = lower value. actives 0.37% (n = 340,000). activity change, % at 1.84 µM. AID 720551;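 active = maximum activity change below -70%; inconclusive = maximum activity change between -70% and -50%; inactive = maximum activity change above -50%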; also: % is scaled to controls: 0 for no effect and ±100 for the full control effect
#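 U2OS cells transduced with wild-type KCNH2 virus are loaded with FluxOr dye for 45 min, and thallium flux is measured in kinetic reads before and after stimulation buffer. Rate constants are normalized to DMSO controls.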
# Apoferritin bind – candidate novel general anesthetic via apoferritin binding; Potency, µM (highest dose often 77.5 µM), for inactives: at the top dose activity change, negative = displacement, most hits filed as inhibitors; AID 485281; apoferritin/1-aminoanthracene competitive binding, fluorescence; actives 0.074% (n = 350,000); also: potency is read from the fitted curve at half-maximal effect; % is scaled to controls: 0 for no effect and ±100 for the full control effect; nearly all actives have a fitted effect of over 20% in size
# Target sequence (P02791 2-175 limits assumed): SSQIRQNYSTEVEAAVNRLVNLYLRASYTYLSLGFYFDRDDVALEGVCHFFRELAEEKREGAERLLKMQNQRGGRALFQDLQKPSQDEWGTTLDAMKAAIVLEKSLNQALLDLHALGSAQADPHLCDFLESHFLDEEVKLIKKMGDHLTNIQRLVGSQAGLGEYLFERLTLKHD
#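 In PBS, apoferritin at 10 uM is loaded with 1-AMA from a 50% saturated solution. After 10 min of compound exposure at ambient temperature, reduced 535 nm fluorescence indicates probe displacement.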
# ASM inhibitor – inhibitors of human secretory acid sphingomyelinase; placental ASM, HMU-PC fluorogenic substrate, 60 min; Potency, µM (doses to about 57.5 µM), without a hit: at the top dose activity change, negative = inhibition, hits mostly inhibitors; actives 0.006% (n = 340,000); also: potency is read from the fitted curve at half-maximal effect
#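 qHTS format. ASM enzyme prepared from human placenta hydrolyses the fluorogenic substrate HMU-PC0 (9 uM final) over 60 min at 37 °C after a 10 min compound preincubation.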
# IDH1 autofl – counter-screen for mutant IDH1 inhibitors: fluorescence interference | shares compounds with IDH1 R132H inh | Resorufin detection reagent fluorescence interference, cell-free | inhibition of signal, % at 51.2 µM | 750 tested, under 10 active;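 also: 0% = wells with normal resorufin and full inhibition = wells lacking resorufin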
# WT IDH1 inh – inhibits human wild-type IDH1, mutant selectivity check; WT IDH1 enzyme, NADPH diaphorase/resazurin fluorescence; shares compounds with IDH1 R132H inh; Potency, µM (titrated, usually from 115 µM), without a hit: at the highest dose activity change, negative = inhibition, usual class: inhibitors; AID 623995; actives 9% (n = 750);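 also: potency is read from the fitted curve at half-maximal effect; 0% = full WT IDH1 enzyme control and full inhibition = no enzyme wells; nearly all actives have a fitted effect of over 55% in size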
# Target sequence (O75874 whole entry, looked up): as the sequence (O75874 whole entry R132H, stated change not applied) above, with H132R counted along it
# mIDH1 confirm – confirmation of human mutant IDH1 inhibitors. shares compounds with IDH1 R132H inh. IDH1 R132H enzyme, NADPH diaphorase/resazurin fluorescence. Potency, µM (titrated, usually from 76.6 µM), for the others: at the top dose activity change, negative = inhibition, hits mostly inhibitors. actives 83% (n = 750). AID 624002; also: potency is read from the fitted curve at half-maximal effect; nearly all actives have a fitted effect of over 50% in size
# An asterisk follows results filed as active; i = inactive; u = inconclusive; x = not tested or not shown; [ ] = another dose, or the depositor's remark. The list is not random: actives were taken first. Their share in the collection is about 1.2%. Unless noted, calls follow the shape of the dose curve; as a rule, active = well fitted curve in the direction sought with a large enough effect; inconclusive = small, poorly fitted or top-dose-only effect, or another doubt; inactive = no such curve, though single readings can be large; an effect the other way counts as inactive or inconclusive.
SMILES,IDH1 R132H inh,KCNH2 3.1 inh,hERG WT inh,Apoferritin bind,ASM inhibitor,IDH1 autofl,WT IDH1 inh,mIDH1 confirm
CCN(CC)C(=O)c1sc2c(c1C)c(=O)n(CCc1ccccc1)c(=O)n2Cc1cc(C)ccc1C,10µM*,x,x,-1%,x,-8,-2%,8.9µM*
COC(=O)c1sccc1NC(=S)N1CCCCC1,-1%,4,17,40µM*,-3%,x,x,x
O=[N+]([O-])c1ccccc1NC1CCN(Cc2ccccc2)CC1,0%,u,20,-18%,-11%,x,x,x
CCOC(=O)CN1C(=O)N[C@@H](c2ccccc2)[C@@H](C(=O)OC)[C@H]1C,-9%,12,6,x,-4%,x,x,x
CCOC(=O)c1ccccc1NC(=O)c1cn(CC(C)C)c(=O)c2cc(OC)c(OC)cc12,45µM*,x,x,-6%,x,-7,1%,14µM*
Cc1ccc(C(=O)N2CCc3ccccc32)o1,u,-4,13,-2%,4%,0,0%,3%
N=c1n(CCN2CCCC2)c2ccccc2n1CC(O)c1ccco1 (centres undefined),3%,-18,22,-13%,1%,x,x,x
Cc1ccc(C)c(S(=O)(=O)c2nnn3c2nc(NCc2ccc4c(c2)OCO4)c2sccc23)c1,-8%,x,x,-10%,x,x,x,x
Cn1c2ccccc2c(=O)c2c(=O)n(C3CCCCC3)c(-c3cccs3)nc21,37µM*,0,27,-20%,-1%,12,-21%,16µM*
CCOC(=O)OCC1OC(C#Cc2ccc(F)cc2F)C=CC1OC(=O)OCC (centres undefined),x,x,x,-13%[15.3 µM],x,x,x,x
CCc1cc2c(=O)n(Cc3ccco3)c(SCC(=O)N3CCCc4ccccc43)nc2s1,u,-77*,-8,1%,-7%,3,-2%,u
NNC(=O)c1sc2nc(N3CCOCC3)c3c(c2c1N)CCCC3,16%,1,6,-15%,i,x,x,x
Nc1c(C(=O)NCc2ccccc2)sc2nc(N3CCOCC3)c3c(c12)CCCC3,u,-72*,4,421%,i,4,u,7.9µM*
CCOc1ccc(-c2cccc(NS(=O)(=O)c3c(C)cc(C)cc3C)c2)nn1,-7%,x,x,-10%,x,x,x,x
O=C1c2[nH]nc(-c3ccccc3O)c2C(c2ccc(Cl)cc2)N1Cc1ccco1 (centres undefined),40µM*,x,x,u,x,-1,1%,28µM*
O=C(c1ccc([N+](=O)[O-])o1)N1CCc2ccccc21,7%,16,1,-10%,-2%,x,x,x
COC(=O)C1CCN(CC(=O)Nc2ccc3c(c2)OCCO3)CC1,-2%,-15,2,x,0%,x,x,x
C=C1c2cccc(OC)c2O[C@H](C(=O)OCC)[C@@H]1CCC(C)C,x,x,x,-8%[110 µM],x,x,x,x
Cc1cc(C(=O)CCl)c(C)n1-c1cccc(S(=O)(=O)N2CCOCC2)c1,u,-8,5,-11%,2%,3,-2%,40µM*
CCN(C(=O)c1ccc(=O)[nH]c1)c1c(N)n(Cc2ccccc2)c(=O)[nH]c1=O,3%,-5,7,x,3%,x,x,x
COc1cc2cnc(-c3ccsc3)c(-c3ccc(F)cc3)c2cc1OC,u,2,6,x,-21%,1,8%,25µM*
C=CCCN(C(C)C(=O)OC)S(=O)(=O)c1ccccc1Br (centres undefined),x,x,x,-10%,x,x,x,x
O=C(NCCN1C(=O)S/C(=C/c2cccnc2)C1=O)c1cccs1,2%,-5,-3,x,2%,x,x,x
CCC(C)Sc1ccc([C@@H]2[C@@H]3C(=O)N(C)C(=O)[C@@H]3[C@]3(C(=O)OC)CCCCN23)cc1OC (some centres undefined),35µM*,-5,-3,x,-6%,-7,1%,16µM*
O=C(CCCCCBr)N1CCC(CC2CC(c3ccc(Cl)cc3)=NO2)(C(=O)NCC2CCCCC2)CC1 (centres undefined),13%,u,-95*,-15%,-1%,x,x,x
SMILES,IDH1 R132H inh,KCNH2 3.1 inh,hERG WT inh,Apoferritin bind,ASM inhibitor,IDH1 autofl,WT IDH1 inh,mIDH1 confirm
Cc1ccc(N(C(=O)c2ccco2)C(C(=O)NC2CCCC2)c2ccco2)c(C)c1 (centres undefined),u,15,-8,-1%,-1%,4,0%,20µM*
Cc1ccc(S(=O)(=O)Nc2ccc(S(=O)(=O)Nc3nccs3)cc2)cc1C,52µM*,8,-8,x,1%,2,15%,45µM*
CC(C)C[C@H](NC(=O)c1[nH]cnc1C(=O)N[C@@H](C)c1ccccc1)C(=O)OC(C)(C)C,18µM*,-9,1,u,-5%,7,-14%,20µM*
N#CC1=C2N=C(N)c3ccccc3N2C2=C(C(=O)CCC2)C1c1ccc(F)cc1 (centres undefined),u,4,10,-2%,-5%,-3,-1%,u
CCOc1cc(/C=C(\C#N)C(=O)Nc2cccc(C(=O)O)c2)cc(Br)c1OC(=O)c1ccc(OC)cc1,52µM*,-112*,-1,-9%,u,8,71µM*,32µM*
COc1ccc(NC(=O)c2ccc3c(SCC(=O)O)c4c(nc3c2)CCCC4)c(OC)c1,-5%,-158*,-6,u,4%,x,x,x
COc1ccc(C)cc1N(C(=O)c1snc(C(N)=O)c1N)C(C(=O)NC1CCCCC1)c1ccc(C)o1 (centres undefined),u,-29,-10,-10%,492%,-3,2%,14µM*
Cc1ccc(C(=O)N2CCCCC2)cc1NC1=C(Cl)C(=O)N(Cc2ccccc2)C1=O,6%,-25,9,x,-10%,x,x,x
O=C1CCCC2=C1C(c1ccc(Cl)cc1)N1C(=O)CCSC1=N2 (centres undefined),2%,11,-10,5%,6%,x,x,x
CCC(C)N(C(=O)CSc1nc(C)nc2ccccc12)C1CCS(=O)(=O)C1 (centres undefined),4%,-15,-6,x,-2%,x,x,x
O=c1cc2oc3cc(O)c(O)cc3c(-c3ccccc3O)c-2cc1O,-4%,9,34,80%,-23%,x,x,x
CCN(CC)C[C@@H](O)CN1CCCCc2nc(C)c(C)cc21,x,x,x,12%[15.3 µM],x,x,x,x
